Experimental data taken from ChEMBL document CHEMBL1961873, “Compounds: GSK PKIS; Assays: Nanosyn kinase panel” (2012).

Experiments:
[1] = target: Leukocyte tyrosine kinase receptor (Homo sapiens) (UniProt P29376); conditions: at 1 µM;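 further: each value is the mean inhibition of LTK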
[2] = target: Tyrosine-protein kinase Lyn (Homo sapiens) (UniProt P07948); conditions: at 0.1 µM
[3] = target: Tyrosine-protein kinase Lyn (Homo sapiens) (UniProt P07948); conditions: at 1 µM
[4] = target: Tyrosine-protein kinase Lyn (Homo sapiens) (UniProt P07948); conditions: at 0.1 µM; remark: listed apart in the source
[5] = target: Tyrosine-protein kinase Lyn (Homo sapiens) (UniProt P07948); conditions: at 1 µM; remark: listed apart in the source
[6] = target: T1, Tyrosine-protein kinase Mer (Homo sapiens) (UniProt Q12866); conditions: at 0.1 µM
T1 sequence (whole entry): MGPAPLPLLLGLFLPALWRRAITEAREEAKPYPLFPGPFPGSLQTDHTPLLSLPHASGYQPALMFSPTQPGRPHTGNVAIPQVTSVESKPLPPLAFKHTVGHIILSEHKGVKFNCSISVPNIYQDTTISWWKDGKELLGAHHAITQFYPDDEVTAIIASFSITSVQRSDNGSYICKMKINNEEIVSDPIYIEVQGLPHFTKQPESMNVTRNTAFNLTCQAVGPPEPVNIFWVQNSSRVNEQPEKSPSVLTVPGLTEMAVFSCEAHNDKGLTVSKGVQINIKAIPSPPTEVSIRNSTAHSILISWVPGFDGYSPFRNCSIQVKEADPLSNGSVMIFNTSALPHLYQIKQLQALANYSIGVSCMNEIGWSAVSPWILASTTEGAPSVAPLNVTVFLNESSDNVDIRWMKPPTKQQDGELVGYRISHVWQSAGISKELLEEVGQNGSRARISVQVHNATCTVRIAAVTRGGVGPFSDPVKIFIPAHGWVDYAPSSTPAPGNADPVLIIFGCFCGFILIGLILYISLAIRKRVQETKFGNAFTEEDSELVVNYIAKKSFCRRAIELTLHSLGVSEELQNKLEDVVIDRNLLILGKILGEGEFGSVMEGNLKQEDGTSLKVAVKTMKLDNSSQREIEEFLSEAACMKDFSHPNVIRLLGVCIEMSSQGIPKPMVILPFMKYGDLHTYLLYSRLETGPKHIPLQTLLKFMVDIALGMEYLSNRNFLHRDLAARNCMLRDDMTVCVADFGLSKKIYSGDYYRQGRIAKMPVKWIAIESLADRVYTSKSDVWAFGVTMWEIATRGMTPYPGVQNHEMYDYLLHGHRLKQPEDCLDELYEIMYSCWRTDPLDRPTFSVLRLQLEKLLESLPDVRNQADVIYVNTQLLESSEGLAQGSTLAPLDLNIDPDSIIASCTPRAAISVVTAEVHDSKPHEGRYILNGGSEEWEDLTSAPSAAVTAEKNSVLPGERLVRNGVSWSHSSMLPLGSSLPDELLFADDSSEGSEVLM

[7] = target: T1, Tyrosine-protein kinase Mer (Homo sapiens); conditions: at 1 µM
[8] = target: Hepatocyte growth factor receptor (Homo sapiens) (UniProt P08581); conditions: at 0.1 µM
[9] = target: Hepatocyte growth factor receptor (Homo sapiens) (UniProt P08581); conditions: at 1 µM
[10] = target: T2, Muscle, skeletal receptor tyrosine-protein kinase (Homo sapiens) (UniProt O15146); conditions: at 0.1 µM
T2 sequence (whole entry): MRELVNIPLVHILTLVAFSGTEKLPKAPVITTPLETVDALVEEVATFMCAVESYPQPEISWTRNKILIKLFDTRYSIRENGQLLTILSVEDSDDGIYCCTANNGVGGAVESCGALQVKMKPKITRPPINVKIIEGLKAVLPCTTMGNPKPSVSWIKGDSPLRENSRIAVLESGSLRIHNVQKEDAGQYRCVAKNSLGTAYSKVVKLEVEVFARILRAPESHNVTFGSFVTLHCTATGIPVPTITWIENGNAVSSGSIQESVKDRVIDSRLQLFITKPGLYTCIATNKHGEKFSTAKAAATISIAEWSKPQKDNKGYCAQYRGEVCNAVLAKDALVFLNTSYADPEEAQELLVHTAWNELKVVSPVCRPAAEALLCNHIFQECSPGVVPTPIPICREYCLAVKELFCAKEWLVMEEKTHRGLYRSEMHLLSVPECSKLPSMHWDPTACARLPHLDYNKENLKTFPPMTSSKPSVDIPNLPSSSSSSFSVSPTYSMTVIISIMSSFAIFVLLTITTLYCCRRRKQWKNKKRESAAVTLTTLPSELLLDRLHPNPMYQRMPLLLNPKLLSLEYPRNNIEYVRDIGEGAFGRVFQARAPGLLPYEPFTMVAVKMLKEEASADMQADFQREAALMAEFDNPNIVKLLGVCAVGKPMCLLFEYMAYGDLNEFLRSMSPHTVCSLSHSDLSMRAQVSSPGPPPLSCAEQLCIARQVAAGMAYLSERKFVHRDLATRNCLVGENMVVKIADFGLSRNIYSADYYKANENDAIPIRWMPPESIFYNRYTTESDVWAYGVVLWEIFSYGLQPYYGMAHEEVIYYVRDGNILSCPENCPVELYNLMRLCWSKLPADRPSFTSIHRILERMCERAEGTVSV

[11] = target: T2, Muscle, skeletal receptor tyrosine-protein kinase (Homo sapiens); conditions: at 1 µM
[12] = target: Platelet-derived growth factor receptor alpha (Homo sapiens) (UniProt P16234); conditions: at 0.1 µM
[13] = target: Platelet-derived growth factor receptor alpha (Homo sapiens) (UniProt P16234); conditions: at 1 µM
[14] = test system: Platelet-derived growth factor receptor alpha (Homo sapiens), P16234 [D842V]; conditions: at 0.1 µM
Platelet-derived growth factor receptor alpha (Homo sapiens), P16234 [D842V], sequence (P16234 whole entry D842V): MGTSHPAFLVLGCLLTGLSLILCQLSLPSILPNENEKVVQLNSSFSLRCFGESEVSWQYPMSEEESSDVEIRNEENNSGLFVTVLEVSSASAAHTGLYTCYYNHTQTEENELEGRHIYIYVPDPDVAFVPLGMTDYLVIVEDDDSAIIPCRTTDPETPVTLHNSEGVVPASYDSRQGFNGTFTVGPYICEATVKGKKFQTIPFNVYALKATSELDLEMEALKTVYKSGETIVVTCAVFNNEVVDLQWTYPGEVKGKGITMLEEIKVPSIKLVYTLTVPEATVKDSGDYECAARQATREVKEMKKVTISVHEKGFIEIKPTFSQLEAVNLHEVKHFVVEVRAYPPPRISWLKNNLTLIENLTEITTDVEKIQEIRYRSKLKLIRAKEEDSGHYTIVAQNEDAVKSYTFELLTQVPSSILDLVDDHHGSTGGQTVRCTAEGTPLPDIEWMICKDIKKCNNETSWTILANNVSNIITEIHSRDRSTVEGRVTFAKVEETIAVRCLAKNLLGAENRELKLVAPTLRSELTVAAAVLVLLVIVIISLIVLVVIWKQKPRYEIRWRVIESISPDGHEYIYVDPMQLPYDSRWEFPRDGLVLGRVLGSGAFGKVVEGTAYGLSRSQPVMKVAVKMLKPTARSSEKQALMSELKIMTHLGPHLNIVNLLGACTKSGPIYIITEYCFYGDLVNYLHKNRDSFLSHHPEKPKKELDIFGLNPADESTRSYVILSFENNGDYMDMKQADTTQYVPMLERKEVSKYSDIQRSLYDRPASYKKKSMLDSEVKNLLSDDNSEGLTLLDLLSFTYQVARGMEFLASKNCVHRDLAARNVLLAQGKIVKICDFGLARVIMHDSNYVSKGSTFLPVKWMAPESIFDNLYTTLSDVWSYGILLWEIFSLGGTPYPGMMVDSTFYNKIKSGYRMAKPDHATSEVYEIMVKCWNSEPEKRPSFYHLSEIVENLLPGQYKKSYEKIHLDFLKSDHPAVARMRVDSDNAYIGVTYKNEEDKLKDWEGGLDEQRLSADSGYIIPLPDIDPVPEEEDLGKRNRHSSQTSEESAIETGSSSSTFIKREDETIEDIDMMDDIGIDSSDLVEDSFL

[15] = test system: Platelet-derived growth factor receptor alpha (Homo sapiens), P16234 [D842V]; conditions: at 1 µM
[16] = test system: Platelet-derived growth factor receptor alpha (Homo sapiens), P16234 [T674I]; conditions: at 0.1 µM
Platelet-derived growth factor receptor alpha (Homo sapiens), P16234 [T674I], sequence (P16234 whole entry T674I): as the sequence (P16234 whole entry D842V) above, with T674I, V842D counted along it

[17] = test system: Platelet-derived growth factor receptor alpha (Homo sapiens), P16234 [T674I]; conditions: at 1 µM
[18] = test system: Platelet-derived growth factor receptor alpha (Homo sapiens), P16234 [V561D]; conditions: at 0.1 µM
Platelet-derived growth factor receptor alpha (Homo sapiens), P16234 [V561D], sequence (P16234 whole entry V561D): as the sequence (P16234 whole entry D842V) above, with V561D, V842D counted along it

[19] = test system: Platelet-derived growth factor receptor alpha (Homo sapiens), P16234 [V561D]; conditions: at 1 µM
[20] = target: Platelet-derived growth factor receptor beta (Homo sapiens) (UniProt P09619); conditions: at 0.1 µM;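 further: reported value is the mean percent inhibition of the kinase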
Platelet-derived growth factor receptor beta (Homo sapiens), sequence (P09619 whole entry): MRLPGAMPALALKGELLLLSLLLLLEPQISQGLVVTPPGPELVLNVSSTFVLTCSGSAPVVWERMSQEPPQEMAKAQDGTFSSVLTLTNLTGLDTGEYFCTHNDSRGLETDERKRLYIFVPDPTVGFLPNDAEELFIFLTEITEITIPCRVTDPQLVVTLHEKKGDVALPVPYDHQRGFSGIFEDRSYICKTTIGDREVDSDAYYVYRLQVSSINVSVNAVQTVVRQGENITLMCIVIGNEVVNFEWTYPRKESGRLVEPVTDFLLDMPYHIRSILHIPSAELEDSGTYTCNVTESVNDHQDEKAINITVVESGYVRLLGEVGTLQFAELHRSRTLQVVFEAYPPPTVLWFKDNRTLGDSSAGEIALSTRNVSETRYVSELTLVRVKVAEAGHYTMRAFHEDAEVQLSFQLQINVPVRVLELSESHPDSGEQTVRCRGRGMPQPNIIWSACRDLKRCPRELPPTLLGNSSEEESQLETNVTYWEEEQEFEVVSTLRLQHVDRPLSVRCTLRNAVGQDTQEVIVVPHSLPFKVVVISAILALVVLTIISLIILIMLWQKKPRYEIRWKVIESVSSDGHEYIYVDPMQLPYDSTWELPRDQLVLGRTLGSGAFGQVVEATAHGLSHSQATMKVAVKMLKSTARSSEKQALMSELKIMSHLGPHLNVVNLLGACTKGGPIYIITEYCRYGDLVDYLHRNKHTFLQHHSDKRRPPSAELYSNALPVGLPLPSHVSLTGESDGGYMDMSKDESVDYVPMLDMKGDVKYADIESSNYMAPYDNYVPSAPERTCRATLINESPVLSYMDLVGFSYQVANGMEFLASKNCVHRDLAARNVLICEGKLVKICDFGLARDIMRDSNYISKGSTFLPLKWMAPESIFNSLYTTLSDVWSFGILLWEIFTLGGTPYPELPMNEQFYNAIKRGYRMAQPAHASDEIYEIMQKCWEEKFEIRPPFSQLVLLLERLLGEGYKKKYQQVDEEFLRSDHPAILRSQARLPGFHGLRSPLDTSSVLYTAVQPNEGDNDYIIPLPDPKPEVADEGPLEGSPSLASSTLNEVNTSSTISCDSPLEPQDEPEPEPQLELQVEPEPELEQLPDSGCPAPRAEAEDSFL

Tyrosine-protein kinase Lyn (Homo sapiens), sequence (P07948 2-512 limits assumed): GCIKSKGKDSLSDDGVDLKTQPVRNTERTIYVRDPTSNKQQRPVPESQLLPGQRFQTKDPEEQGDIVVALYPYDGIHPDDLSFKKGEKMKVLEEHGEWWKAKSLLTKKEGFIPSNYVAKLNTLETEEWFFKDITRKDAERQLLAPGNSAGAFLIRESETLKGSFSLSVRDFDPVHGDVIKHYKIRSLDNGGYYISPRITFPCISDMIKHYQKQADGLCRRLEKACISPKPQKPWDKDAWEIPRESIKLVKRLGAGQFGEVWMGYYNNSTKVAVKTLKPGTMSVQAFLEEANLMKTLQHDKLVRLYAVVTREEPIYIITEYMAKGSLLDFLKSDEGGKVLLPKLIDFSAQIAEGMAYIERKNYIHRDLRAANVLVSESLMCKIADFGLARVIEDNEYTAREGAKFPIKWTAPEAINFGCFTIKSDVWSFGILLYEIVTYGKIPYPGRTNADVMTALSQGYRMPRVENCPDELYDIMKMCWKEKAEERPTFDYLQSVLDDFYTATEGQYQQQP

| SMILES | inhibition [1] [%] | inhibition [2] [%] | inhibition [3] [%] | inhibition [4] [%] | inhibition [5] [%] | inhibition [6] [%] | inhibition [7] [%] | inhibition [8] [%] | inhibition [9] [%] | inhibition [10] [%] | inhibition [11] [%] | inhibition [12] [%] | inhibition [13] [%] | inhibition [14] [%] | inhibition [15] [%] | inhibition [16] [%] | inhibition [17] [%] | inhibition [18] [%] | inhibition [19] [%] | inhibition [20] [%] |
| --- | --- | --- | --- | --- | --- | --- | --- | --- | --- | --- | --- | --- | --- | --- | --- | --- | --- | --- | --- | --- |
| CCn1c(-c2nonc2N)nc2ccccc21 | 1.66 | 3.33 | 2.16 | 2.02 | 0.98 | -0.11 | 1.81 | 5.36 | 2.36 | 3.36 | 4.12 | 6.47 | 8.29 | 2.53 | 2.64 | 2.43 | 3.19 | 1.19 | 1.67 | 2.55 |
| c1cc(-c2cnn3nc(N4CCOCC4)ccc23)nc(NC2CC2)n1 | 6.33 | 3.58 | 2.39 | 2.01 | 3.12 | 1.15 | 6.24 | -2.37 | 2.41 | 4.2 | 9.05 | 31.9 | 76.8 | 21.2 | 75.8 | 2.78 | 17.5 | 18.1 | 72.4 | 12.5 |
| Cc1cccc(Nc2ncc(-c3ccccc3)o2)c1 | 2.88 | 3.9 | 8.28 | 2.22 | 7.24 | 3.9 | 2.26 | 3.88 | 2.78 | 0.01 | 5.58 | 7.16 | 29.9 | 1.63 | 5.43 | 7.94 | 50.3 | 22.5 | 48.7 | 7.93 |
| CNC(=O)c1cncc(/C=C/c2ccccc2Cl)c1 | 1 | 1.6 | 11.3 | 1.83 | 8.12 | 3.56 | 2.42 | 3.72 | 4.48 | 0.71 | 8.03 | 7.6 | 19.1 | -1.08 | 4.93 | 2.9 | 2.13 | 4.99 | 23.1 | 7.75 |
| CCOc1ccc2c(-c3ccnc(Nc4cccc(C(F)(F)F)c4)n3)cnn2n1 | 1.96 | 4.33 | 4.33 | 3.97 | 3.17 | 0.97 | 3.35 | 3.01 | 3.51 | 2.25 | 1.27 | 9.61 | 27.3 | 2.8 | 10.2 | 3.74 | 9.48 | 2.96 | 15.9 | 7.67 |
| Fc1ccc(-c2cc(-c3c[nH]nc3-c3ccccn3)ccn2)cc1 | 5.88 | 6.32 | 8.49 | 5.14 | 7.44 | 1.96 | 2 | 6.72 | 8.44 | 2.06 | -0.34 | 5.93 | 19.8 | 4.02 | 21.2 | 5.49 | 10.1 | 4.91 | 11.8 | 3.85 |
| CCn1c(-c2nonc2N)nc2cnc(Oc3cccc(NC(=O)c4ccc(N(C)C)cc4)c3)cc21 | 0.1 | 1.48 | 1.6 | 0.82 | 1.31 | 0.23 | 0.04 | -1.57 | -4.37 | 2.84 | 2.13 | 4.44 | 6.4 | 1.28 | 1.65 | 2.82 | 4.91 | 1.85 | 6.18 | 3.88 |
